In PubChem BioAssay (Tox21) one finds outcome and Potency data, which are given here for 9 molecules.

Molecules are shown by their SMILES. “And” between values parts separate entries of the source, which are not always exact repeats. Equal values may be shown once. Records with an inconclusive call do not appear. The source made the active and inactive calls. Unless noted, calls come from the whole dose curve; as a rule, active = well fitted curve in the direction sought with a large enough effect in the repeat runs; inconclusive = weak or mixed curves; inactive = no such curve, though single readings can be large; an effect the other way counts as inactive or inconclusive.

Assay [1] is described as follows: qHTS assay to identify small molecule agonists of the androgen receptor (AR) signaling pathway in the presence of an antagonist - cell viability counter screen (AID 1259379).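 Note: MDA-kb2 human breast cancer cells carrying an MMTV luciferase reporter; series mostly up to about 92 µM; nearly all actives have a fitted effect of over 25% in size.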 In short, it runs like this: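 Cytotoxicity is assessed by CellTiter-Fluor in MDA-kb2 cells carrying an MMTV-driven luciferase reporter. Cells receive 3.0uM nilutamide plus compounds at 15 concentrations and incubate 16 hr at 37C without CO2 before fluorescence reading.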

A short description of assay [2]: qHTS assay to identify small molecule agonists of the estrogen receptor beta (ER-beta) signaling pathway - cell viability counter screen (AID 1259380). Note: nearly all actives have a fitted effect of over 30% in size. A digest of the protocol: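 Cytotoxicity is measured in parallel with the reporter screen: after 16 hr compound exposure at 37C and a 2 hr LiveBLAzer step, CellTiter-Glo is added to the same ER-beta-UAS-bla HEK293T wells and luminescence read after 30 min.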

Assay [3] can be described thus: qHTS assay to identify small molecule antagonists of the estrogen receptor beta (ER-beta) signaling pathway - cell viability counter screen (AID 1259382).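 Note: HEK293T cells carrying ER-beta-UAS-bla reporter stimulated with estradiol; series mostly up to about 92 µM; nearly all actives have a fitted effect of over 55% in size.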 A digest of the protocol: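 Cytotoxicity counter screen multiplexed with the beta-lactamase antagonist assay: GripTite HEK293T ER-beta-bla cells were treated 16 hr with test chemicals in the presence of 1nM 17-beta-estradiol, and viability was measured by CellTiter-Glo.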
In general terms: Quantitative high-throughput screening tests each substance at several concentrations.

The nature of assay [4]: qHTS assay to identify small molecule agonists or antagonists of the thyroid stimulating hormone receptor (TSHR) signaling pathway - wild type cell line counter screen (AID 1259384; calls by dose curve). In short, it runs like this: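 Counter screen in untransfected Hek293: compounds (15-point titration, triplicate) plus phosphodiesterase inhibitor Ro20-1724 added after 18 h plating; 30 min RT. Intracellular cAMP via competitive d2/cryptate immunoassay, 1 h incubation.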

For assay [5], the target named is Thyrotropin receptor (Homo sapiens) (UniProt P16473). Briefly: qHTS assay to identify small molecule antagonists of the thyroid stimulating hormone receptor (TSHR) signaling pathway (AID 1259385; calls by dose curve; note: nearly all actives have a fitted effect of over 20% in size). A digest of the protocol: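 Antagonist mode: compound-treated TSHR-expressing HEK293 cells were stimulated with 1.5 ng/mL TSH (final) in presence of Ro20-1724 for 30 min at RT. HTRF cAMP detection after 1 h; each compound tested at 15 concentrations, triplicate.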
Sequence of Thyrotropin receptor (Homo sapiens) (P16473 whole entry, looked up): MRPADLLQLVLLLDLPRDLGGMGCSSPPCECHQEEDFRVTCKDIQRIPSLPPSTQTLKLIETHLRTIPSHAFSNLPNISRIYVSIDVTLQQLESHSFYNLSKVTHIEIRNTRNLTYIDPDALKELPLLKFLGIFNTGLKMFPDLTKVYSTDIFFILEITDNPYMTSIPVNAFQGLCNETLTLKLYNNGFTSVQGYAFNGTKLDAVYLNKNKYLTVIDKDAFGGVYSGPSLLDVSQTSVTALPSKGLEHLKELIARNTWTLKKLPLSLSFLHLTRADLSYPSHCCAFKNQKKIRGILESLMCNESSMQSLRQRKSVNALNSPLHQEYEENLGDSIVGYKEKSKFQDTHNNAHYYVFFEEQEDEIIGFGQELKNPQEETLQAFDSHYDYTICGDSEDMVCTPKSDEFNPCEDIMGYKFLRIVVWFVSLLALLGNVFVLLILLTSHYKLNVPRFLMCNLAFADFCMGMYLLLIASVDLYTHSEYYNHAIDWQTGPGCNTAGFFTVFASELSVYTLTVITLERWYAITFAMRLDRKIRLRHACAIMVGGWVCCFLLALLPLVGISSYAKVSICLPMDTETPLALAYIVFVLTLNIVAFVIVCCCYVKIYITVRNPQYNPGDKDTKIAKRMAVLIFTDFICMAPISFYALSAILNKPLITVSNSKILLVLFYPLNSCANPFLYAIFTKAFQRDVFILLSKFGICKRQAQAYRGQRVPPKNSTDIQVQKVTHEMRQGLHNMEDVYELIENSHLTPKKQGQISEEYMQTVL

The nature of assay [6]: qHTS assay to identify small molecule agonists of the estrogen receptor alpha (ER-alpha) signaling pathway in the presence of an antagonist - cell viability counter screen (AID 1259386).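 Note: series mostly up to about 92 µM; cells exposed to compounds for 22 h at 37 °C before the viability read; nearly all actives have a fitted effect of over 30% in size.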 A digest of the protocol:
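Cytotoxicity was measured in parallel with the ERE-luciferase agonist screen, in the same wells. The cells were VM7Luc4E2, which endogenously express ER-alpha, and treatment was with compounds plus 10.0nM ICI-182,780 for 22hr.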

The target in assay [7] is Progesterone receptor (Homo sapiens) (UniProt P06401). The experiment in a line: qHTS assay to identify small molecule agonists of the progesterone receptor (PR) signaling pathway (AID 1346784; calls by dose curve; note: nearly all actives have a fitted effect of over 30% in size). In short, it runs like this:
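Reporter assay, GripTite PR-UAS-bla HEK 293T cells: 16 hr exposure to DMSO-dissolved compounds at 37C, 5% CO2, in steroid-depleted (2% charcoal-stripped FBS) medium; beta-lactamase measured by FRET fluorescence.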

The nature of assay [8]: qHTS assay to identify small molecule antagonists of the progesterone receptor (PR) signaling pathway - cell viability counter screen (AID 1346798). Note: series mostly up to about 92 µM; nearly all actives have a fitted effect of over 50% in size. In short, it runs like this:
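In the same plates used for the beta-lactamase readout, cell viability of compound- and R5020-treated PR-UAS-bla HEK293T cells (16 hr, 37C) was assessed by CellTiter-Glo luminescence.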

Assay [9] is described as follows: qHTS assay to identify small molecule agonists of the progesterone receptor (PR) signaling pathway - cell viability counter screen (AID 1346799; calls by dose curve; note: nearly all actives have a fitted effect of over 45% in size). In short, it runs like this: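 Multiplexed viability read: CellTiter-Glo luminescence, 30 min RT, following LiveBLAzer FRET measurement on PR-UAS-bla HEK293T cells exposed to compounds 16 hr.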
Assay [10] is described as follows: qHTS assay to identify small molecule antagonists of the TGF-beta/Smad signaling pathway - cell viability counter screen (AID 1346824). Note: nearly all actives have a fitted effect of over 50% in size. In short, it runs like this:
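Cytotoxicity counter-screen run in the same wells as the beta-lactamase Smad reporter read: CellTiter-Glo luminescence after 30 min at room temperature. HEK 293T SBE-bla cells had 5 hr compound exposure at 37 C with TGF-beta1 (0.25 ng/mL stock).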

Assay [11] in a line: qHTS assay to identify small molecule agonists of the TGF-beta/Smad signaling pathway - cell viability counter screen (AID 1346829). Note: top concentration of the series differs between compounds; nearly all actives have a fitted effect of over 45% in size. A digest of the protocol: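 In parallel with the Smad reporter read, viability of HEK 293T cells stably carrying SBE-bla is quantified by ATP luminescence following 5 hr compound treatment.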
Assay [12] can be described thus: Human pregnane X receptor (PXR) small molecule agonists, qHTS cell viability counter screen (AID 1346977). Note: nearly all actives have a fitted effect of over 50% in size. In short, it runs like this:
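In each well, the PXR reporter HepG2 line was checked for viability: CellTiter-Fluor reagent added 23hr post-dosing, fluorescence read after 1hr incubation at 37C.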

The nature of assay [13]: Caspase-3/7 induction in HepG2 cells by small molecules, qHTS assay (AID 1346978). Note: nearly all actives have a fitted effect of over 15% in size. In short, it runs like this:
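Caspase-3/7 induction was measured by Caspase-Glo 3/7 luminescence (30 min, room temperature) after a 17 hr compound exposure of wild-type HepG2 cells seeded at 2,000 per well and pre-incubated 5 hr.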

Assay [14] in a line: Caspase-3/7 induction in CHO-K1 cells by small molecules, qHTS cell viability counter screen (AID 1346979). Note: nearly all actives have a fitted effect of over 35% in size. In short, it runs like this: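 Following a 5hr settling period, CHO-K1 cells at 1,500 per well received DMSO-dissolved compounds. Cell viability was quantified 16hr later by CellTiter-Fluor fluorescence, measured after 1hr with reagent at 37C.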
The target in assay [15] is Progesterone receptor (Homo sapiens) (UniProt P06401). The experiment in a line: qHTS assay to identify small molecule antagonists of the progesterone receptor (PR) signaling pathway (AID 1346795; active = well fitted inhibition curve with a large enough effect in the signal ratio in the repeat runs, not every such curve was filed as active; the % refers to the signal ratio; note: potency is the fitted concentration of half-maximal effect). In short, it runs like this: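 Stimulus R5020 at 1 nM final; cells HEK293T PR-UAS-bla; medium with 2% charcoal-stripped FBS; compound exposure 16 hr at 37C, 5% CO2; detection by FRET beta-lactamase substrate, 2 hr, room temperature.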
Sequence of Progesterone receptor (Homo sapiens) (P06401 whole entry, looked up): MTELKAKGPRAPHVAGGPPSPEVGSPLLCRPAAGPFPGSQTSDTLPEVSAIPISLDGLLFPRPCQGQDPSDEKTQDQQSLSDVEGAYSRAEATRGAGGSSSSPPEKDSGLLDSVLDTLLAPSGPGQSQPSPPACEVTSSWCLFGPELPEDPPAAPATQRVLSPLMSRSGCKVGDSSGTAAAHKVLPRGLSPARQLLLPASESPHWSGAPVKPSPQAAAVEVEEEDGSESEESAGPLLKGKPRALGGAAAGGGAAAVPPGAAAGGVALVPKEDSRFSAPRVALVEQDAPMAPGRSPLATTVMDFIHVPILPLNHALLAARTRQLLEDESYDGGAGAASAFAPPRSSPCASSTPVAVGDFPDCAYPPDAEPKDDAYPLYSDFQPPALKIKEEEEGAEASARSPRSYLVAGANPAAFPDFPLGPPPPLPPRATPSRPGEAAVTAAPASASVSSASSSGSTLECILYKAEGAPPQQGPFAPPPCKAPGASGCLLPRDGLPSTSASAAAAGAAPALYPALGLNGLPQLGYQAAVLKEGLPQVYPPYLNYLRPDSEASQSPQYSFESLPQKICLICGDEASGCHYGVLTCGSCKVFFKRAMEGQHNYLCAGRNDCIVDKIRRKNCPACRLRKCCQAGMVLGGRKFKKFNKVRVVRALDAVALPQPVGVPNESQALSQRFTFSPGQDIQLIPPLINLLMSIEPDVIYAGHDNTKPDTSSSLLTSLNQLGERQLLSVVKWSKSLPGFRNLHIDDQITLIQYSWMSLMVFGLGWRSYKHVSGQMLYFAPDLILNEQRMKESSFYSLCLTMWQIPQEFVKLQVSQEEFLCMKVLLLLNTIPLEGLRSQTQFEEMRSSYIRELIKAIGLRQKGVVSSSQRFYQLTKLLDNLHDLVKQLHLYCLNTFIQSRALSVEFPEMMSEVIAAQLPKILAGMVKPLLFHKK

The nature of assay [16]: qHTS assay to identify small molecule agonists of the TGF-beta/Smad signaling pathway (AID 1346859; active = well fitted activation curve with a large enough effect in the signal ratio in the repeat runs, not every such curve was filed as active; the % refers to the signal ratio; note: series mostly up to about 77 µM). A digest of the protocol:
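Screening used HEK 293T SBE-bla cells at 4,000/well. Test agents: 5 hr, 37 C. Detection: FRET substrate, 2 hr RT, then excitation 405 nm with emissions at 460 and 530 nm.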

Assay [17] addresses Androgen receptor (Homo sapiens) (UniProt P10275). Briefly: qHTS assay to identify small molecule agonists of the androgen receptor (AR) signaling pathway in the presence of an antagonist (AID 1259381; calls by dose curve; note: nearly all actives have a fitted effect of over 15% in size). A digest of the protocol: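 Agonist-mode confirmation screen: human MDA-kb2 cells stably expressing luciferase under an MMTV promoter bearing AR and GR response elements, co-treated with 3.0uM nilutamide (final). Luminescence measured after 16hr compound incubation.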

Assay [18] deals with Estrogen receptor (Homo sapiens) (UniProt P03372). Briefly: qHTS assay to identify small molecule agonists of the estrogen receptor alpha (ER-alpha) signaling pathway in the presence of an antagonist (AID 1259383; calls by dose curve; note: top concentration of the series differs between compounds; nearly all actives have a fitted effect of over 15% in size). In short, it runs like this:
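Agonist-mode confirmation in the presence of the ER antagonist ICI-182,780 at 10.0nM final. Breast-derived VM7Luc4E2 reporter cells were exposed to compounds for 22hr, and ERE-driven luciferase was quantified by luminescence.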

Assay [19] concerns the target Thyrotropin-releasing hormone receptor (Homo sapiens) (UniProt P34981). Briefly: qHTS assay to identify small molecule antagonists of the thyrotropin-releasing hormone receptor (TRHR) signaling pathway (AID 1346877; active = well fitted inhibition curve with a large enough effect in the repeat runs, not every such curve was filed as active; note: series mostly up to about 51 µM). A digest of the protocol:
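Antagonism is measured as suppression of the calcium response to 1 nM TRH in TRHR-HEK293 cells that have been dye-loaded for 2 h at 37 °C after overnight plating. Each compound is tested at 15 concentrations in triplicate.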

For assay [20] the target is unchanged. The experiment in a line: qHTS assay to identify small molecule agonists of the thyrotropin-releasing hormone receptor (TRHR) signaling pathway (AID 1346891; calls by dose curve; note: series mostly up to about 58 µM). A digest of the protocol:
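Readout was intracellular calcium fluorescence in TRHR-Hek293 cells. Cells were incubated 18 h, dye-loaded 2 h at 37 °C, and treated with compound in agonist mode.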

Sequence of Estrogen receptor (Homo sapiens) (P03372 whole entry, looked up): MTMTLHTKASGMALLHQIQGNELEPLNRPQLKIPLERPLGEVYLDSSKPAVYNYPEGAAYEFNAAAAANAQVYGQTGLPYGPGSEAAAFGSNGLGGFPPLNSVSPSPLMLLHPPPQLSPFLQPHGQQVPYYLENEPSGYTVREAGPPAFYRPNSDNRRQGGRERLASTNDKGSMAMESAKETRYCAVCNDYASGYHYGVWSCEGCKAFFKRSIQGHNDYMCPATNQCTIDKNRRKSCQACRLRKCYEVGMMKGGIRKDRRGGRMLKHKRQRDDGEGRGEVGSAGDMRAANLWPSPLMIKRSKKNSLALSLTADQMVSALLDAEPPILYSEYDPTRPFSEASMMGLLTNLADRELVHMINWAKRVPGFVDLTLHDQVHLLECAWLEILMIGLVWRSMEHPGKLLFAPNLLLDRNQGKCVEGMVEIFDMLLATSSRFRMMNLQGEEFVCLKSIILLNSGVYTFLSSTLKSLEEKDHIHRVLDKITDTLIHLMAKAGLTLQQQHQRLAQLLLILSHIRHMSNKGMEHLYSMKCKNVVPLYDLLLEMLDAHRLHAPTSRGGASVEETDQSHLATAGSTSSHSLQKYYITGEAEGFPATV
Sequence of Thyrotropin-releasing hormone receptor (Homo sapiens) (P34981 whole entry, looked up): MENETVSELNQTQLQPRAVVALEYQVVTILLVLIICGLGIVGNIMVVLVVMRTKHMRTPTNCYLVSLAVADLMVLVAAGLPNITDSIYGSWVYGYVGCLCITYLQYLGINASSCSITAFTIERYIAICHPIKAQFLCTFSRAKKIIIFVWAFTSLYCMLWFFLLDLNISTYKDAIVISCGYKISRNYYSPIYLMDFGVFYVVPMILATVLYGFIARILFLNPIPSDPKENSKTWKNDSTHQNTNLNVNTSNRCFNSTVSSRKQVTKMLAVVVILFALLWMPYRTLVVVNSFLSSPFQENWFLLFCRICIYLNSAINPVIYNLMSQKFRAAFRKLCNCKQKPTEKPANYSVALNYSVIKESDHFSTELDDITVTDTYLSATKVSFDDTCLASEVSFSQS
Sequence of Androgen receptor (Homo sapiens) (P10275 whole entry, looked up): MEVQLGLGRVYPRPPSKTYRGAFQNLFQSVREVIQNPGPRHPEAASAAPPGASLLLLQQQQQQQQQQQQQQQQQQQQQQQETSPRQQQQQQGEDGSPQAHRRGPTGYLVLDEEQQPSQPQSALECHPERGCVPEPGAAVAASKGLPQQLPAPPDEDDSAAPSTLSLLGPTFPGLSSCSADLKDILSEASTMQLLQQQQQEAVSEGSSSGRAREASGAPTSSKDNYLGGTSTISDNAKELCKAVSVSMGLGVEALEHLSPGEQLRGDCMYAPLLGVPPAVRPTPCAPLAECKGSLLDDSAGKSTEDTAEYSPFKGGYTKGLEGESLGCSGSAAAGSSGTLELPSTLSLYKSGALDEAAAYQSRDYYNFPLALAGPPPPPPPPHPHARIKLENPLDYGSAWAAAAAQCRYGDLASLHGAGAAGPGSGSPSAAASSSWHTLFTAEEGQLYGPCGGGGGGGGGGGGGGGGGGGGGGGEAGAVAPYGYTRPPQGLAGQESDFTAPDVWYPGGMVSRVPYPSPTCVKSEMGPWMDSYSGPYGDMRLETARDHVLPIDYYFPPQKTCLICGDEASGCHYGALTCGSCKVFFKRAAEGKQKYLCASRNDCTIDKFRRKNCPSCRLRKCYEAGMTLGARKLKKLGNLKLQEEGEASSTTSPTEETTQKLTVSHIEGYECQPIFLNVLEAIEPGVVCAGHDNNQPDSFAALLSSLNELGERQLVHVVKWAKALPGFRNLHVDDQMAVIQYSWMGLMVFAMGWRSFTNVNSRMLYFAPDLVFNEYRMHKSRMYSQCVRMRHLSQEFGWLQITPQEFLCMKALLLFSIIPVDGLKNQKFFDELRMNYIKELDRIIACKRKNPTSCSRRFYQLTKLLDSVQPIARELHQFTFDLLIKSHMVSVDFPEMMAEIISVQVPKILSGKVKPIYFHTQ

Regarding `C[C@]12CC[C@H]3[C@@H](CC[C@@]45O[C@@H]4C(O)=C(C#N)C[C@]35C)[C@@H]1CC[C@@H]2O`, the result in assay [1], in [4], in assay [6], in [7], in [11] and in assay [13] was inactive. Further, the Potency entry in [2], in [3], in assay [5], in [8], in assay [9] and in [10] was “inactive” each time. Moreover, the Potency entry in [12] and in [14] was “inactive” in each case.
In the case of `CC(C)(C)OOC(=O)c1ccccc1`, the outcome in [1], in assay [6], in [7] and in assay [11] was inactive. Besides, the Potency entry in [2], in assay [3], in assay [15], in [8], in assay [9] and in assay [10] was “inactive” throughout. Also, the Potency entry in assay [16], in [12] and in assay [14] was “inactive” in each case.
For the molecule `CCCN(CCC)c1c([N+](=O)[O-])cc(C(F)(F)F)cc1[N+](=O)[O-]`, the outcome in assay [1], in assay [17], in [4], in assay [6], in [7] and in assay [11] was inactive. Besides, the molecule was called inactive in assay [19] and in assay [13]. The Potency entry in assay [3], in assay [18], in assay [5], in [15], in assay [8] and in assay [9] was “inactive” each time. In addition, the Potency result in [10], in assay [16], in assay [20], in [12] and in [14] was “inactive” throughout.
In the case of `CCCCCCCCCCCC#N`, the outcome in assay [1], in assay [4], in assay [6], in assay [7], in assay [11] and in [13] was inactive. The Potency entry in assay [2], in assay [3], in [5], in [15], in [8] and in assay [9] was “inactive” each time. The Potency result in assay [10], in [16], in assay [12] and in [14] was “inactive” in each case.
For the molecule `CCCCCOC(=O)c1ccccc1C(=O)OCCCCC`, the result in assay [1], in assay [4], in assay [6], in assay [7] and in assay [11] was inactive. The Potency result in assay [2], in assay [3], in assay [18], in assay [5], in assay [8] and in assay [9] was “inactive” each time. Besides, the Potency result in assay [10], in assay [16], in assay [20], in assay [12] and in assay [14] was “inactive” in each case.
Take `Nc1c(Cl)c(Cl)nc(C(=O)O)c1Cl`: the outcome in assay [1], in assay [4], in assay [6], in assay [7], in assay [11] and in [13] was inactive. Further, the Potency entry in [2], in assay [3], in assay [18], in assay [5], in [15] and in assay [8] was “inactive” throughout. In addition, the Potency entry in assay [9], in [10], in [20], in assay [12] and in assay [14] was “inactive” throughout.
As to `O=c1ccc(=O)[nH][nH]1`, the result in [1], in [17], in assay [4], in assay [6], in [7] and in assay [11] was inactive. Moreover, the Potency result in [3], in assay [5], in [15], in assay [8], in [9] and in [10] was “inactive” each time. The Potency entry in assay [16], in [12] and in assay [14] was “inactive” throughout.
For the molecule `c1ccc(-c2ccccc2)cc1`, the outcome in assay [1], in assay [17], in assay [4], in assay [6], in assay [7] and in assay [11] was inactive. In assay [19], the molecule was classed as inactive. Also, the Potency result in [3], in [18], in [5], in assay [8], in assay [9] and in assay [10] was “inactive” throughout. Also, the Potency entry in [16], in assay [20], in assay [12] and in [14] was “inactive” each time.
On to `O=[N+]([O-])c1ccc(Oc2ccc(Cl)cc2Cl)cc1`, for which the outcome in assay [1], in assay [4], in assay [6], in [7] and in [11] was inactive. For the same molecule, the Potency entry in assay [2], in [3], in assay [5], in [9], in assay [10] and in assay [16] was “inactive” in each case. Moreover, the Potency entry in assay [20], in assay [12] and in assay [14] was “inactive” in each case. Also, in [15], the Potency was 15.4 µM (active) and 9.69 µM (active).
